Measured values published in PubChem BioAssay AID602481 (Broad Institute, 2012).
Values joined by “and” are separate entries in the source; they are usually repeats but may differ in a detail not shown here. Equal entries are not always repeated. The whole screen tested about 360,000 compounds, of which about 340 (0.094%) were called active. No stated cut-off is given here; in the data, active means inhibition above about 40%; inconclusive means no clear call, values can overlap the other calls; inactive means below that. The list comes from a sample in which actives are over-represented; it also holds similar structures and randomly drawn compounds. The source holds several records for some structures; these can differ, active in one and inactive in another.

The compounds below were run on 7,8-diaminopelargonic acid synthase BioA (Mycobacterium tuberculosis) (assay: M. tuberculosis BioA enzyme inhibitors, primary screen, biochemical, plate reader, single point, HTS (AID 602481)). Conditions: purified M. tuberculosis BioA enzyme, at 9.99 µM, stronger effect = higher value.

Structure (SMILES) | inhibition
COc1ccc(NC(=O)Nc2cccc3c2O[C@H](CN(C)S(=O)(=O)c2cn(C)cn2)[C@H](C)CN([C@@H](C)CO)C3=O)cc1 | 1.78% (inactive)
C[C@H]1CN([C@@H](C)CO)C(=O)c2cc(C3=CCCC3)cnc2O[C@@H]1CN(C)Cc1cccnc1 | 4.42% (inactive)
Cc1cc(C(=O)Nc2cccc3c2O[C@@H](CN(C)Cc2ccc4c(c2)OCO4)[C@@H](C)CN([C@@H](C)CO)C3=O)n(C)n1 | -2.65% (inactive)
O=C(NCC1CC1)[C@@H]1[C@@H](CO)[C@@H]2Cn3c(ccc(-c4ccccc4)c3=O)[C@H]1N2Cc1nccs1 | 0.617% (inactive)
CN(C)C(=O)C[C@H]1C=C[C@@H](NC(=O)c2ccc(F)cc2)[C@@H](CO)O1 | -0.406% (inactive)
O=C(C[C@H]1C[C@@H]2c3cc(NC(=O)CC4CC4)ccc3O[C@@H]2[C@@H](CO)O1)NCc1cc(F)ccc1F | -0.019% (inactive)
O=C(CSc1n[nH]c(-c2cccnc2)n1)Nc1ccc(Cl)cc1 | 16.3% (inactive)
C[C@@H]1CN([C@@H](C)CO)C(=O)c2cc(/C=C/c3ccccc3)cnc2O[C@@H]1CN(C)C(=O)CN(C)C | -0.866% (inactive)
O=C(C[C@H]1C[C@H]2c3cc(NC(=O)Nc4ccc(F)cc4)ccc3O[C@H]2[C@@H](CO)O1)NCC1CC1 | 0.529% (inactive)
CC1CC(C)CN(C(=O)CSc2nnc(CSc3ncccn3)n2C)C1 (configuration not stated) | 0.828% (inactive)
CCCNC(=O)N1C[C@H](C)[C@H](OC)CN(C)C(=O)c2cc(NC(=O)CC)ccc2OC[C@H]1C | 0.679% (inactive)
CCNC(=O)C[C@@H]1CC[C@H](NC(=O)C2CCC2)[C@@H](CO)O1 | 0.933% (inactive)
Cc1ccc(S(=O)(=O)N(C)C[C@@H]2Oc3c(NC(=O)C4CC4)cccc3C(=O)N([C@H](C)CO)C[C@H]2C)cc1 | -0.505% (inactive)
CCN1CCN(c2nc3c(c(=O)[nH]2)CCC3)CC1 | -4.22% (inactive)
O=c1oc2c(CN3CCCCC3)c(O)ccc2c2c1CCCCC2 | 16.6% (inactive)
CN1C(=O)c2cc(NS(=O)(=O)c3ccc(F)cc3)ccc2OC[C@@H]2O[C@@H](CC(=O)O)CC[C@H]21 | 0.387% (inactive)
CC(C)CC#Cc1ccc2c(c1)O[C@H](CN(C)C(=O)Cc1cccnc1)[C@H](C)CN([C@@H](C)CO)S2(=O)=O | 5.43% (inactive)
Cc1cc(=O)oc2c(C)c(OC(C)C(=O)NC3CCN(Cc4ccccc4)CC3)ccc12 (configuration not stated) | -3.72% (inactive)
Cc1nc(=O)c(-c2ccccc2)c(C)n1-c1ccc(Br)cc1 | 42.7% (active)
CO[C@@H]1CN(C)C(=O)c2cc(NC(=O)c3cnccn3)ccc2OC[C@@H](C)N(C(=O)C2CC2)C[C@@H]1C | 9.9% (inactive)
O=C(CSc1ncn[nH]1)Nc1ccnc2ccccc12 | 1.08% (inactive)

Structure (SMILES) | inhibition
Cc1c2cnn(CC(=O)NCc3ccccn3)c(=O)c2c(C)n1Cc1ccc(Cl)cc1 | 86.8% (active)
C[C@]12CCC(=O)C=C1C=CC1C2CC[C@@]2(C)C1CC[C@@]21CCC(=O)O1 (some centres not stated) | 19.6% (inactive)
C[C@@H]1CN([C@@H](C)CO)C(=O)c2cc(NC(=O)CCCN(C)C)ccc2O[C@@H](C)CCCCO[C@H]1CN(C)C(=O)Nc1cccc2ccccc12 | -0.656% (inactive)
CC(C)Oc1ccc(Cc2n[nH]c(=S)n2Cc2ccccc2)cc1Cl | 0.831% (inactive)
CN1C(=O)c2cc(NC(=O)c3cccc(F)c3)ccc2OC[C@H]2O[C@@H](CC(=O)NCc3ccccc3Cl)CC[C@@H]21 | 0.94% (inactive)
CC(C)NC(=O)N(C)C[C@@H]1Oc2ccc(NC(=O)CCCCCC(=O)Nc3ccccc3N)cc2C(=O)N([C@@H](C)CO)C[C@H]1C | -2.93% (inactive)
COc1ccc(NC(=O)N(C)C[C@H]2OCCCC[C@@H](C)Oc3ccc(NC(=O)Nc4ccc5c(c4)OCO5)cc3C(=O)N([C@H](C)CO)C[C@@H]2C)cc1 | -1.28% (inactive)
Cc1ccc(S(=O)(=O)Nc2cccc3c2O[C@@H](CN(C)S(=O)(=O)c2cccs2)[C@@H](C)CN([C@@H](C)CO)C3=O)cc1 | 1.64% (inactive)
COc1ccc(C(=O)N(C)Cc2ccc(OC)c(OC)c2OC)cc1S(=O)(=O)N1CCOCC1 | -0.32% (inactive)
C[C@@H]1CN([C@@H](C)CO)C(=O)c2cc(C#C[C@@H](C)O)cnc2O[C@H]1CN(C)CC1CCOCC1 | -0.205% (inactive)
CC(=O)N1[C@H](CO)[C@H]2c3ccccc3N(C(=O)c3ccc(F)cc3)C[C@H]21 | -3.14% (inactive)
CO[C@@H]1CN(C)C(=O)c2ccc(NS(=O)(=O)c3ccc(C)cc3)cc2OC[C@@H](C)N(Cc2nccs2)C[C@H]1C | -0.694% (inactive)
CC(=O)O[C@]1(C(C)=O)CC[C@H]2[C@@H]3C=C(C)C4=CC(=O)CC[C@]4(C)[C@H]3CC[C@@]21C | 13.2% (inactive) and 51.3% (active)
CC(C)n1cnc2c(NCc3ccccc3)cc(OCC3CCN(C)CC3)cc21 | 5.28% (inactive)
C[C@H]1CN([C@@H](C)CO)C(=O)CCCn2nncc2CO[C@H]1CN(C)Cc1cccc(C(=O)O)c1 | -5.89% (inactive)
O=C(Cc1ccccc1)N1C[C@H]2[C@@H](c3ccccc31)[C@H](CO)N2C(=O)C1CCOCC1 | -4.05% (inactive)
O=C(C1CCCC1)N1[C@H](CO)[C@@H]2c3ccccc3N(S(=O)(=O)c3ccccc3)C[C@@H]21 | 6.11% (inactive)
Cc1ccc(Cc2c(C)nc3nc(SCC(=O)NCCN4CCOCC4)nn3c2C)cc1 | 53.9% (active)
C[C@@H]1CN([C@H](C)CO)C(=O)c2cc(NC(=O)Nc3ccc(F)cc3)ccc2O[C@@H]1CN(C)Cc1ccc(Cl)c(Cl)c1 | -0.852% (inactive)
CO[C@H]1CN(C)C(=O)c2ccc(NC(C)=O)cc2OC[C@@H](C)NC[C@H]1C | -1.23% (inactive)
O=S(=O)(N[C@@H]1CC[C@H](CCn2cc(-c3ccccc3F)nn2)O[C@H]1CO)c1ccc(F)cc1 | 1.57% (inactive)
